Reference: PubChem BioAssay

What was measured:
[1] = test system: Human papillomavirus type 1a protein E7 (residues 44-93); test: small molecules binding HPV E7 44-93 – biochemical, small-molecule microarray, residues 44-93, 635 nm fluorescence, primary screen (AID 1108); conditions: fluorescence 635 nm, higher = more signal;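 also: E7 fragment applied at 1 µg/mL in TBST for 1 h at 4 C; score combines spot fluorescence with its signal to noise ratio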
[2] = hepatitis C replication reporter changes, two-sided – Huh7 cells, luciferase reporter, HCV replication inhibitor project, primary screen (AID 1109); conditions: Huh7 HCV replicon luciferase reporter, 48 h; higher = more signal;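 also: huh7 hepatoma cells harbouring a luciferase neomycin HCV replicon reporter; luciferase luminescence as measure of HCV replicon replication; test concentration not given here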
[3] = molecular target: Left-right determination factor 2 (Homo sapiens) (UniProt O00292); test: small molecules binding LEFTY2 protein – biochemical, small-molecule microarray, 635 nm fluorescence scan, primary screen (AID 1110); conditions: higher = more signal
Chain of Left-right determination factor 2 (Homo sapiens) (O00292 whole entry, looked up): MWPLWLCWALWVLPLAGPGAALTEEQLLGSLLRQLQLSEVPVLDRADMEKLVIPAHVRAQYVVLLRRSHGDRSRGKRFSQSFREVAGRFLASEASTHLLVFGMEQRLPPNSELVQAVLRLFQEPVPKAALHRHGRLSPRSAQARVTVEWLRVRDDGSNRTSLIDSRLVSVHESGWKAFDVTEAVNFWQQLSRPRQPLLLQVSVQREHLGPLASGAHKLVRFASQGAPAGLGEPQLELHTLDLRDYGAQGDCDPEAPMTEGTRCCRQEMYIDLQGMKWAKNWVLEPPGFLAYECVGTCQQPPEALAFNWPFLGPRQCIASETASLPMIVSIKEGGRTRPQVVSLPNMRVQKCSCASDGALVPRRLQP

[4] = molecular target: Calmodulin-1 (Homo sapiens) (UniProt P0DP23); test: small molecules binding calmodulin-1 with EGTA – biochemical, small-molecule microarray, Cy5-labelled CALM1, profiling panel (AID 1111); conditions: Cy5-CALM1 binding fluorescence, higher = more signal;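 also: labelled calmodulin applied in Tris saline Tween buffer holding calcium plus EGTA and DTT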
[5] = molecular target: Calmodulin-1 (Homo sapiens) (UniProt P0DP23); test: small molecules binding Ca-loaded calmodulin-1 – biochemical, small-molecule microarray, Cy5-labelled CALM1, plus calcium, artefact control for SMM control-protein annotation, profiling panel (AID 1112); conditions: Cy5-CALM1 binding fluorescence, higher = more signal;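 also: score merges spot fluorescence with signal to noise from triplicate slides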
[6] = probe aWnt5a binding to arrayed compounds – biochemical, biotinylated probe, 635/667 nm fluorescence, primary screen (AID 1113); conditions: small-molecule microarray, higher = more signal;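 also: score merges 667 nm fluorescence intensity with signal-to-noise per printed feature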
[7] = probe aShh binding to arrayed compounds – biochemical, biotinylated probe, 635/667 nm fluorescence, primary screen (AID 1114); conditions: small-molecule microarray, higher = more signal;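 also: probe is biotin-labelled aShh protein from a stem cell growth factor screen; measures binding of labelled protein to compounds printed on the slide; score merges feature fluorescence at 667 nm with signal-to-noise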
[8] = probe aNog binding to arrayed compounds – biochemical, biotinylated probe, 635/667 nm fluorescence, primary screen (AID 1115); conditions: small-molecule microarray, higher = more signal;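 also: probe is biotinylated aNog protein used at 0.15 µg/mL for 1 h at 4 C; z-score combines 667 nm fluorescence of each spot with its signal to noise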
[9] = molecular target: Torsin-1A-interacting protein 1 (Homo sapiens) (UniProt Q5JTV8); test: compound microarray binding of lysate hLAP1 – cell lysate, small-molecule microarray, COS7 lysate, 635/667 nm fluorescence, primary screen (AID 1116); conditions: 635 nm fluorescence, higher = more signal
Chain of Torsin-1A-interacting protein 1 (Homo sapiens) (Q5JTV8 whole entry, looked up): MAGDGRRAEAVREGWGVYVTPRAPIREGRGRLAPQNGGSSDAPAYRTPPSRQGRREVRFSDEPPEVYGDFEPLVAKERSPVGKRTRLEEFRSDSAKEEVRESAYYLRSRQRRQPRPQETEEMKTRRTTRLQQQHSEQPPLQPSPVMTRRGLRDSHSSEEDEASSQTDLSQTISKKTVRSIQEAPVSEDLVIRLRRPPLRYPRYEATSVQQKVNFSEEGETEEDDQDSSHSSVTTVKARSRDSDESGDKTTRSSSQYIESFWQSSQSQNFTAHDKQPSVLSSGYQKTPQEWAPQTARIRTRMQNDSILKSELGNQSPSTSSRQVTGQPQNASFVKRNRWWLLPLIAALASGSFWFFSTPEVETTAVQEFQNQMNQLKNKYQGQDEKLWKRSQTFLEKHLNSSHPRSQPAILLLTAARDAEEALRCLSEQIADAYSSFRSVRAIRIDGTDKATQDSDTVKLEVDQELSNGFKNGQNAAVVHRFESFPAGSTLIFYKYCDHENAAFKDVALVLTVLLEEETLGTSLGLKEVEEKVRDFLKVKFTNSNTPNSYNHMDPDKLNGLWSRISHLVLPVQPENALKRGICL

[10] = molecular target: Alpha-bungarotoxin (Bungarus multicinctus) (UniProt P60615); test: compounds binding labelled alpha-BTX control protein – biochemical, small-molecule microarray, Alexa647 label, 635/667 nm fluorescence, artefact control for SMM control protein annotation, profiling panel (AID 1117); conditions: alpha-BTX-A647 binding fluorescence, higher = more signal
Chain of Alpha-bungarotoxin (Bungarus multicinctus) (P60615 whole entry, looked up): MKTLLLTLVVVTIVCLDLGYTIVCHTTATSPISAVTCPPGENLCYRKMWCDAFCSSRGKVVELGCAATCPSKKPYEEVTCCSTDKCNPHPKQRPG

| Structure (SMILES) | composite z-score [1] | z-score [2] | composite z-score [3] | composite z-score [4] | composite z-score [5] | composite z-score [6] | composite z-score [7] | composite z-score [8] | composite z-score [9] | composite z-score [10] |
| --- | --- | --- | --- | --- | --- | --- | --- | --- | --- | --- |
| O=C(NCc1ccc(F)cc1)[C@H]1C[C@H]2C(=O)NCC(=O)N2[C@H]1c1ccc(O)cc1 | 1.03 | -0.0497 | 0.887 | -0.449 | 0.0871 | -0.0684 | -0.0553 | -0.132 | 0.605 | -0.144 |
| Cc1ccc(S[C@]2(C(=O)NCc3ccccc3)CC(=O)N(C3CCCCC3)[C@@H]2c2ccc(CO)cc2I)cc1 | 1.23 | -2.75 | -0.364 | 0.699 | -0.267 | 0.205 | -0.0324 | -0.18 | 0.759 | 0.604 |
| COCC(=C=CC[C@H](O)c1ccccc1OCCO)C[C@H](O)c1ccccn1 | -0.0881 | -0.267 | 0.155 | -0.0135 | -0.411 | -0.18 | -0.214 | -0.173 | -0.191 | -0.0928 |
| [N-]=[N+]=Nc1ccccc1[C@@H]1OC(c2ccc(OCCCO)cc2)=N[C@]1(Cc1ccccc1)C(=O)O | 1.4 | 0.848 | -0.529 | 1.57 | 0.886 | 0.0391 | 0.0659 | 0.135 | 1.35 | 1.7 |
| C=CC[C@@H](OC(=O)Nc1ccc(SC)cc1)c1ccc(O)c(F)c1 | -0.148 | 0.56 | -0.28 | -0.818 | -0.776 | -0.0991 | 0.42 | -0.036 | 0.958 | 0.26 |
| [N-]=[N+]=NCc1ccccc1C[C@@]1(C(N)=O)N=C(c2ccc(OCCCO)cc2)O[C@@H]1c1ccccc1 | 1.43 | -1.74 | -1.41 | 1.85 | 0.989 | -0.0417 | -0.0035 | -0.071 | 2.07 | 2.33 |
| CC(C)(C)OC(=O)COc1cccc(C(=O)CCN2CCOCC2)c1 | 0.219 | -1.7 | 0.0527 | -0.501 | -0.841 | -0.192 | -0.193 | -0.419 | -0.0786 | -0.204 |
| CC(C)c1ccc(NN2C(C(O)c3ccc(C#N)cc3)C=CC3C(=O)N(c4ccccc4)C(=O)C32)cc1 (stereo not given) | 1.44 | -0.882 | -0.109 | 2.28 | 1.01 | -0.0405 | 0.19 | 1.97 | 1.35 | 1.85 |
| CCCCCC1=C2CNC(C)(C(=O)OC)C=C2C(C)C1=O (stereo not given) | -0.696 | -0.654 | -0.37 | 0.764 | 0.897 | -0.0519 | 0.265 | 1.17 | 0.137 | -0.0075 |
| CC(C)=C1C(=O)C(c2ccccc2)=C2CN3C(=O)N(CCc4ccccc4)C(=O)[C@]3(Cc3ccc(C(F)(F)F)cc3)[C@H]21 | -0.396 | -0.508 | -0.906 | 1.66 | 0.953 | 0.0044 | 0.275 | -0.781 | 0.759 | 0.716 |
| COC(=O)[C@@]1(Cc2ccc(OC)cc2)[C@H]2c3cc(C(=O)N4CCCC4)n(CCc4c[nH]c5ccc(OC)cc45)c3C[C@H]2CN1C(=O)c1ccccc1 | 0.113 | -1.93 | 0.221 | 2.28 | 1.46 | 0.155 | 0.504 | 1.54 | 2.19 | 1.38 |
| [N-]=[N+]=NCc1ccccc1[C@@H]1OC(c2ccc(OCCCO)cc2)=N[C@]1(CCS(=O)(=O)c1ccccc1)C(=O)O | 1.31 | 1.1 | -0.151 | 0.678 | 0.0892 | 0.0487 | 0.0469 | 0.592 | 0.953 | 1.17 |
| CCCNC(=O)[C@@]1(Sc2ccc(C)cc2)CC(=O)N(C2Cc3ccccc3C2)[C@@H]1c1ccc(CO)cc1I | 1.08 | -1.65 | 0.698 | 0.183 | 0.497 | 0.0932 | -0.221 | 1.17 | 0.604 | 0.161 |
| O=C1N(Cc2ccccc2)c2ccccc2C[C@]12N=C(c1ccc(OCCCO)cc1)O[C@@H]2c1ccccc1 | 0.732 | -3.02 | 0.133 | 0.51 | -0.249 | -0.0179 | -0.332 | -0.356 | -0.0883 | 0.743 |
| C=C[C@H](C)[C@H](OC(=O)Nc1ccc(SC)cc1)c1ccc(OCCO)cc1 | 0.248 | -1.19 | -0.0482 | 0.272 | -0.037 | -0.183 | 0.142 | 0.576 | 1.6 | 1.58 |
| CCOC(=O)C[C@H]1[C@H](OC(=O)c2ccc(C(=O)c3ccccc3)cc2)[C@@H](NC(=O)CC(C)C)c2cc(OCCCO)ccc2N1C(=O)c1ccccc1 | 1.3 | -1.12 | 0.53 | 0.735 | -0.165 | -0.0758 | -0.167 | -0.0927 | 0.537 | 0.741 |
| CCOC(=O)C[C@H]1[C@H](OC(=O)c2cc3ccccc3oc2=O)[C@@H](NC(=O)CC(C)C)c2cc(OCCCO)ccc2N1C(=O)c1ccc2ccccc2n1 | 1.05 | -0.359 | 0.643 | -0.134 | -0.35 | -0.152 | -0.154 | -0.143 | 0.0785 | 0.643 |
| Cc1ccc(C(C)CC(O)C2C=CC3C(=O)N(c4ccccc4)C(=O)C3N2Nc2ccccc2)o1 (stereo not given) | 1.44 | -0.741 | 0.285 | 1.3 | 0.125 | 0.0802 | 0.308 | 1.5 | 0.789 | 1.3 |
| C[C@@H]1NC(=O)[C@@H](Cc2ccccc2)NC(=O)[C@@]23C(=O)N[C@@H](Cc4ccccc4)C2[C@H](C)[C@@]2(C)O[C@H]2C3/C=C/C/C=C\CNC1=O (stereo not given in full) | 0.739 | -0.857 | -0.22 | -0.744 | -1.16 | -0.222 | -0.0471 | -0.281 | -0.0991 | -0.537 |
| C=C(COC)/C(=C/C[C@H](OC(=O)c1ccncc1)c1ccccc1OCCO)c1cc(C(=O)OC)ccc1OC | 1.43 | -2.76 | 0.753 | -0.191 | -0.59 | -0.0687 | -0.494 | -0.145 | -0.353 | 0.251 |
| CC(C)C[C@@H]1NC(=O)[C@@H]2C[C@H](C(=O)NCCCCCCN)[C@H](c3cccc(OCCO)c3)N2C1=O | 1.46 | -0.125 | 0.281 | 0.861 | -0.0534 | -0.0461 | -0.349 | -0.346 | 1.13 | 1.67 |
| C[N+](C)(C)CCCC[C@@H]1NC(=O)[C@@H]2C[C@H](C(=O)NCCCCCCN)[C@H](c3cccc(OCCO)c3)N2C1=O | 0.896 | -0.0759 | 0.676 | 2.6 | 1.48 | 0.095 | 1.45 | 0.662 | 2.55 | 1.9 |
| COC(=O)[C@@]1(Cc2ccccc2)[C@H]2c3cc(C(=O)N4CCCC4)n(CCc4ccccn4)c3C[C@H]2CN1C(=O)c1ccccc1 | 1.43 | -1.65 | -0.204 | 2.13 | 0.842 | -0.0776 | -0.353 | 1.84 | 2.53 | 0.298 |
| CN(C)CCCCCCNC(=O)[C@@H]1C[C@@H]2C(=O)N3CCC[C@H]3C(=O)N2[C@@H]1c1cccc(OCCO)c1 | 0.35 | 0.857 | 0.944 | -0.215 | -1.74 | 0.0566 | 0.176 | 0.822 | 2.07 | 1.79 |
| C#CCN(Cc1ccccc1Br)[C@H](/C=C/c1ccccc1)[C@@H](O)Cc1ccccc1 | 0.169 | -1.42 | -0.81 | -1.03 | 0.41 | -0.128 | -0.124 | 0.0108 | -0.354 | 0.192 |
| CCCCC[C@H]1OC[C@@]23C=C(Br)[C@@H](CC12)[C@@]1(CO1)C3=O (stereo not given in full) | 0.299 | -2.3 | 0.058 | -0.554 | -1.31 | -0.16 | 0.0796 | -0.183 | -0.574 | -0.284 |
